Assay results reported in PubChem BioAssay AID1159580 (chemical genetic matrix, 2015).
Out of some 5,500 compounds screened, about 2,000 (36%) were called active. Roughly 18% stayed inconclusive and do not appear here. Rule as the data show it: active = normalized growth mostly below about 0.91 (no sharp cut-off); inconclusive = no clear call, values can overlap the other calls; inactive = mostly above about 0.92. Some of the results follow.

Experiment: chemical genetic growth profiling, strain panel (AID 1159580);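 also: tested at 20 µM; growth read once vehicle control cultures reached saturation at 30 °C; 1 = growth at the plate median or of vehicle wells; lower values mean less growth of the strain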
Conditions: growth OD

Measured: normalized growth

COc1cc(C(=O)NCc2ccc(OCCN(C)C)cc2)cc(OC)c1OC
inactive: S. cerevisiae deletion strains, locus YJL187C, strain SWE1, stronger effect = lower value 0.99 | S. cerevisiae deletion strains, locus YJR043C, strain POL32, stronger effect = lower value 0.984 | S. cerevisiae deletion strains, locus YJR066W, strain TOR1, stronger effect = lower value 0.929 | S. cerevisiae deletion strains, locus YKL009W, strain mrt4, stronger effect = lower value 1.01 | S. cerevisiae deletion strains, locus YKL068W, stronger effect = lower value 0.978 | S. cerevisiae deletion strains, locus YKL085W, strain MDH1 (second series), stronger effect = lower value 0.975 | S. cerevisiae deletion strains, locus YKL085W, strain MDH1, stronger effect = lower value 0.975 | S. cerevisiae deletion strains, locus YKL160W, strain elf1, stronger effect = lower value 0.947 | S. cerevisiae deletion strains, locus YKL190W, strain CNB1, stronger effect = lower value 0.986 | S. cerevisiae deletion strains, locus YKR001C, strain vps1, stronger effect = lower value 0.983 | S. cerevisiae deletion strains, locus YKR026C, strain gcn3, stronger effect = lower value 0.989 | S. cerevisiae deletion strains, locus YKR091W, strain srl3, stronger effect = lower value 0.993 | S. cerevisiae deletion strains, locus YLL001W, strain dnm1, stronger effect = lower value 1 | S. cerevisiae deletion strains, locus YLL026W, stronger effect = lower value 1 | S. cerevisiae deletion strains, locus YLL041C, strain sdh2, stronger effect = lower value 1 | S. cerevisiae deletion strains, locus YLR027C, strain aat2, stronger effect = lower value 0.996 | S. cerevisiae deletion strains, locus YLR039C, strain RIC1, stronger effect = lower value 0.954 | S. cerevisiae deletion strains, locus YLR058C, strain SHM2, stronger effect = lower value 0.97 | S. cerevisiae deletion strains, locus YLR102C, strain apc9, stronger effect = lower value 0.984 | S. cerevisiae deletion strains, locus YLR113W, strain HOG1, stronger effect = lower value 0.986 | S. cerevisiae deletion strains, locus YLR221C, strain rsa3, stronger effect = lower value 1.01 | S. cerevisiae deletion strains, locus YLR258W, strain gsy2, stronger effect = lower value 0.999 | S. cerevisiae deletion strains, locus YLR262C, strain YPT6 (second series), stronger effect = lower value 1.02 | S. cerevisiae deletion strains, locus YLR262C, strain YPT6, stronger effect = lower value 0.965 | S. cerevisiae deletion strains, locus YLR268W, strain sec22, stronger effect = lower value 0.971 | S. cerevisiae deletion strains, locus YLR320W, strain mms22, stronger effect = lower value 0.978 | S. cerevisiae deletion strains, locus YLR330W, strain CHS5, stronger effect = lower value 0.999 | S. cerevisiae deletion strains, locus YLR342W, strain FKS1 (second series), stronger effect = lower value 1.07 | S. cerevisiae deletion strains, locus YLR342W, strain FKS1, stronger effect = lower value 0.991 | S. cerevisiae deletion strains, locus YLR357W, strain rsc2, stronger effect = lower value 0.959 | S. cerevisiae deletion strains, locus YLR370C, strain arc18, stronger effect = lower value 0.99 | S. cerevisiae deletion strains, locus YLR371W, strain rom2, stronger effect = lower value 0.984 | S. cerevisiae deletion strains, locus YLR384C, strain iki3, stronger effect = lower value 1 | S. cerevisiae deletion strains, locus YLR418C, strain cdc73, stronger effect = lower value 1.01 | S. cerevisiae deletion strains, locus YML016C, strain PPZ1, stronger effect = lower value 0.991 | S. cerevisiae deletion strains, locus YML032C, strain rad52, stronger effect = lower value 0.987 | S. cerevisiae deletion strains, locus YML120C, strain ndi1, stronger effect = lower value 1.01 | S. cerevisiae deletion strains, locus YML124C, strain tub3, stronger effect = lower value 0.982 | S. cerevisiae deletion strains, locus YMR058W, strain fet3, stronger effect = lower value 1.02 | S. cerevisiae deletion strains, locus YMR078C, strain ctf18, stronger effect = lower value 0.984 | S. cerevisiae deletion strains, locus YMR125W, strain sto1, stronger effect = lower value 0.961 | S. cerevisiae deletion strains, locus YMR129W, stronger effect = lower value 1.01 | S. cerevisiae deletion strains, locus YMR205C, strain PFK2, stronger effect = lower value 0.992 | S. cerevisiae deletion strains, locus YMR223W, strain ubp8, stronger effect = lower value 1.03 | S. cerevisiae deletion strains, locus YMR231W, strain pep5, stronger effect = lower value 1 | S. cerevisiae deletion strains, locus YMR307W, strain GAS1, stronger effect = lower value 1.05 | S. cerevisiae deletion strains, locus YNL067W, strain RPL9B, stronger effect = lower value 0.972 | S. cerevisiae deletion strains, locus YNL071W, strain lat1, stronger effect = lower value 0.991 | S. cerevisiae deletion strains, locus YNL183C, strain NPR1, stronger effect = lower value 0.937 | S. cerevisiae deletion strains, locus YNL209W, strain ssb2, stronger effect = lower value 0.988 | S. cerevisiae deletion strains, locus YNL233W, strain BNI4, stronger effect = lower value 0.994 | S. cerevisiae deletion strains, locus YNL248C, strain rpa49, stronger effect = lower value 0.95 | S. cerevisiae deletion strains, locus YNL250W, strain rad50, stronger effect = lower value 0.977 | S. cerevisiae deletion strains, locus YNL271C, strain bni1, stronger effect = lower value 0.976 | S. cerevisiae deletion strains, locus YNL298W, strain CLA4, stronger effect = lower value 0.997 | S. cerevisiae deletion strains, locus YNL307C, strain MCK1, stronger effect = lower value 0.98 | S. cerevisiae deletion strains, locus YNL322C, strain KRE1 (second series), stronger effect = lower value 0.983 | S. cerevisiae deletion strains, locus YNL322C, strain KRE1, stronger effect = lower value 0.984 | S. cerevisiae deletion strains, locus YNR049C, strain mso1, stronger effect = lower value 1 | S. cerevisiae deletion strains, locus YNR052C, strain pop2, stronger effect = lower value 0.988 | S. cerevisiae deletion strains, locus YOL012C, strain htz1 1.41 | S. cerevisiae deletion strains, locus YOL147C, strain pex11, stronger effect = lower value 0.991 | S. cerevisiae deletion strains, locus YOR001W, strain rrp6, stronger effect = lower value 1.01 | S. cerevisiae deletion strains, locus YOR061W, strain CKA2, stronger effect = lower value 0.962 | S. cerevisiae deletion strains, locus YOR069W, strain VPS5, stronger effect = lower value 0.997 | S. cerevisiae deletion strains, locus YOR070C, strain gyp1, stronger effect = lower value 0.997 | S. cerevisiae deletion strains, locus YOR080W, strain dia2, stronger effect = lower value 0.997 | S. cerevisiae deletion strains, locus YOR083W, strain WHI5, stronger effect = lower value 0.927 | S. cerevisiae deletion strains, locus YOR106W, strain vam3, stronger effect = lower value 0.98 | S. cerevisiae deletion strains, locus YOR136W, strain idh2, stronger effect = lower value 0.98 | S. cerevisiae deletion strains, locus YOR144C, strain elg1, stronger effect = lower value 0.993 | S. cerevisiae deletion strains, locus YOR184W, strain ser1, stronger effect = lower value 0.985 | S. cerevisiae deletion strains, locus YOR231W, strain MKK1, stronger effect = lower value 0.984 | S. cerevisiae deletion strains, locus YOR265W, strain rbl2, stronger effect = lower value 1 | S. cerevisiae deletion strains, locus YOR270C, strain vph1, stronger effect = lower value 0.973 | S. cerevisiae deletion strains, locus YOR290C, strain snf2, stronger effect = lower value 0.972 | S. cerevisiae deletion strains, locus YOR316C, strain cot1, stronger effect = lower value 0.977 | S. cerevisiae deletion strains, locus YPL051W, strain arl3, stronger effect = lower value 0.982 | S. cerevisiae deletion strains, locus YPL055C, strain LGE1, stronger effect = lower value 0.931 | S. cerevisiae deletion strains, locus YPL078C, strain atp4, stronger effect = lower value 0.965 | S. cerevisiae deletion strains, locus YPL106C, strain sse1, stronger effect = lower value 0.935 | S. cerevisiae deletion strains, locus YPL240C, strain hsp82, stronger effect = lower value 0.995 | S. cerevisiae deletion strains, locus YPL256C, strain CLN2, stronger effect = lower value 0.97 | S. cerevisiae deletion strains, locus YPR119W, strain clb2, stronger effect = lower value 0.981 | S. cerevisiae deletion strains, locus YPR141C, strain kar3, stronger effect = lower value 0.969 | S. cerevisiae deletion strains, locus YPR163C, strain tif3, stronger effect = lower value 0.988 | S. cerevisiae deletion strains, locus YPR167C, strain met16, stronger effect = lower value 0.994 | S. cerevisiae deletion strains, strain wtn01, stronger effect = lower value 1 | S. cerevisiae strains, strain wild type, stronger effect = lower value 0.979
